Results with a measured potency or affinity are listed apart.
Legend:
Klebsiella pneumoniae = settings: Concentration 32 ug.mL-1; ASSAY_TEST Inhibition of Bacterial Growth; detection method Absorption (OD600); MEDIA CAMHB; plate type 384well; NBS; CORNING #3640; time 18 hr
Candida albicans = settings: 32 ug/mL
Cryptococcus neoformans = settings: Concentration 32 ug.mL-1; ASSAY_TEST Inhibition of Fungal Growth; detection method Resazurin; Absorption (OD600-OD570); plate type 384well; NBS; CORNING #3640

Compound	Inhibition (Klebsiella pneumoniae)	Inhibition (Candida albicans)	Inhibition (Cryptococcus neoformans)
CCCCCCCNS(=O)(=O)CCNC(=O)[C@H](O)C(C)(C)CO	15.06%	-2.91%	2.56%
CC(C)(CO)[C@H](O)C(=O)NCCC(=O)NCc1cn(C[C@H]2O[C@@H](n3ccc(N)nc3=O)[C@H](O)[C@@H]2O)nn1	19%	2.72%	-1.6%
CCCCCCNNC(=O)CCNC(=O)[C@H](O)C(C)(C)CO	13.13%	-0.25%	3.11%
CC(C)(CO)[C@H](O)C(=O)NCCCc1cn(C[C@H]2O[C@@H](n3ccc(N)nc3=O)[C@H](O)[C@@H]2O)nn1	15.48%	1.6%	-4.03%
CC(C)(C)C(O)C(=O)NCCC(=O)NCCc1ccccc1 (stereo not drawn)	24.7%	0.67%	-0.45%
CC(C)(CO)[C@@H](O)C(=O)NCCC(=S)NCCc1ccccc1	23.06%	-0.77%	0.82%
CC(C)(CO)[C@@H](O)C(=O)N/C=C/C(=O)NCCc1ccccc1	27.58%	6.96%	-6.96%
CCCCCCCNC(=S)CCNC(=O)[C@H](O)C(C)(C)CO	15.93%	2.87%	-3.35%
CC(C)(CN)C(O)C(=O)NCCC(=O)NCCc1ccccc1 (stereo not drawn)	28.43%	3.05%	42.65%
C#CCNC(=O)[C@H](O)C(C)(C)CO	17.37%	-0.84%	-0.61%
CC(C)(CO)[C@H](O)C(=O)NCc1cn(C[C@H]2O[C@@H](n3ccc(N)nc3=O)[C@H](O)[C@@H]2O)nn1	7.03%	-0.48%	6.11%

Reference: ChEMBL document CHEMBL4513148, “CO-ADD screening of Stellenbosch University (South Africa) compounds”
